# Experiments:
# Settings in all cases: concentration: 1 μM, replicates: in singlicate; n = 1
# CSNK1G1 = system: CSNK1G1
# CSNK1G2 = system: CSNK1G2
# CSNK1G3 = system: CSNK1G3
# CSNK2A1 = system: CSNK2A1
# CSNK2A2 = system: CSNK2A2
# CTK = system: T1, CTK
# T1 construct: gene MATK
# DAPK1 = system: DAPK1
# DAPK2 = system: DAPK2
# DAPK3 = system: DAPK3
# DCAMKL1 = system: T2, DCAMKL1
# T2 construct: gene DCLK1
# DCAMKL2 = system: T3, DCAMKL2
# T3 construct: gene DCLK2
# DCAMKL3 = system: T4, DCAMKL3
# T4 construct: gene DCLK3
# DDR1 = system: DDR1
# DDR2 = system: DDR2
# DLK = system: T5, DLK
# T5 construct: gene MAP3K12
# DMPK2 = system: T6, DMPK2
# T6 construct: gene CDC42BPG
# DMPK = system: DMPK
# DRAK1 = system: T7, DRAK1
# T7 construct: gene STK17A
# DRAK2 = system: T8, DRAK2
# T8 construct: gene STK17B
# DYRK1A = system: DYRK1A
# 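Also: KINOMEscan kinase panel screen.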
Compound,%Inh (CSNK1G1) [%],%Inh (CSNK1G2) [%],%Inh (CSNK1G3) [%],%Inh (CSNK2A1) [%],%Inh (CSNK2A2) [%],%Inh (CTK) [%],%Inh (DAPK1) [%],%Inh (DAPK2) [%],%Inh (DAPK3) [%],%Inh (DCAMKL1) [%],%Inh (DCAMKL2) [%],%Inh (DCAMKL3) [%],%Inh (DDR1) [%],%Inh (DDR2) [%],%Inh (DLK) [%],%Inh (DMPK2) [%],%Inh (DMPK) [%],%Inh (DRAK1) [%],%Inh (DRAK2) [%],%Inh (DYRK1A) [%]
O=C(Nc1n[nH]c2nc(-c3cccc(O)c3)ccc12)C1CC1 [SB-711805],6,0,25,52,82,0,17,0,23,17,0,49,0,20,0,0,0,24,12,76
O=C1NC(=O)C(c2ccccc2Cl)=C1Nc1cccc(Cl)c1 [SB-342409],14,0,26,0,0,24,0,0,15,13,10,14,9,0,0,75,1,1,0,61
Cc1ccc(NC(=O)c2ccnc(N3CCCCC3)c2)cc1-c1ccc(C(=O)NCC2CC2)cc1 [GW775610],0,20,0,0,0,25,100,0,12,0,0,4,99,93.6,5,0,0,0,0,40
Nc1ncc(-c2cn[nH]c2)c2scc(-c3ccc4c(c3)CCN4C(=O)Cc3ccccc3)c12 [GSK2593067],6,24,27,11,0,12,0,0,22,0,5,0,98.4,22,18,90.3,0,0,0,20
CCOc1nccc(-c2c(-c3ccc(F)cc3)ncn2C2CCNCC2)n1 [SB-249175],0,32,0,56,65,0,0,0,0,25,24,10,0,7,0,75,15,0,0,1
CN1CCN(Cc2ccc(NC(=O)Nc3ccc(N(C)c4ccnc(Nc5ccc(CS(C)(=O)=O)cc5)n4)cc3)cc2)CC1.Cl [GW827654],0,0,0,100,22,16,8,0,0,44,18,30,99.4,100,64,57,0,10,21,0
CC(C)(C)c1ccc(C(=O)Nc2cn3cc(-n4ccnc4)ccc3n2)cc1,0,12,0,0,7,24,0,16,2,29,0,0,0,2,0,4,0,20,35,91.4
CCn1c(-c2nonc2N)nc2c(-c3ccccc3)ncc(OCCCN)c21.O=C(O)C(F)(F)F.O=C(O)C(F)(F)F [GSK260205],10,0,29,22,31,0,10,2,25,0,9,70,26,31,0,100,0,5,2,23
Nc1cccc(-c2ccc3c(N)n[nH]c3c2)c1 [GSK2193613],13,0,18,27,61,0,0,6,4,13,0,0,0,0,43,0,33,95.1,0,24
Cc1cc(-c2c(-c3ccc(F)cc3)ncn2CCCN2CCOCC2)nc(N)n1 [SB-222517],0,8,0,0,0,0,0,21,38,40,2,0,0,21,0,0,16,13,15,0
COc1cccc(CC(=O)N2CCc3cc(-c4cn(C)c5ncnc(N)c45)ccc32)c1 [GSK2608899],23,5,29,14,15,0,2,0,21,26,0,14,97,27,36,53,25,4,0,6
N#Cc1cnc2cc(-c3cnc(CNCCN4CCOCC4)s3)ccc2c1Nc1ccc(Oc2ccccc2)cc1 [GW664114],19,0,25,0,5,26,26,0,2,19,0,0,21,11,91.2,0,0,2,0,38
O=C(Nc1n[nH]c2nc(-c3ccccc3)ccc12)C1CC1 [SB-708999],0,0,68,23,75,0,0,11,4,4,6,0,3,32,0,50,0,0,0,15
COc1cccc(NC(=O)NCCNc2ccnc(Nc3ccc(F)cc3)n2)c1 [GSK1379879],0,0,23,0,7,0,0,0,17,9,0,0,7,1,21,0,0,0,31,10
O=C(O)C(F)(F)F.O=c1[nH]ccc2nc(N[C@@H]3CCNC3)nc(Nc3cc(Cl)cc(Cl)c3)c12 [GSK2188764],77,94.2,95.1,98.9,100,0,97.3,97.4,100,86,52,82,0,18,43,41,98.3,99.7,79,3
Cc1ccc(Nc2ccnc(Nc3ccc(C)c(F)c3)n2)cc1O.Cl [GW582868],0,0,0,0,9,0,0,0,4,11,0,0,10,12,40,0,0,0,0,20
CC(C)NCC(Cc1ccccc1)NC(=O)c1cc(Br)c(-c2ccnc3[nH]ccc23)s1.Cl.Cl (stereo not shown) [GSK1383281],13,14,29,59,46,0,18,0,37,34,0,54,0,13,24,50,32,0,4,17

# From paper PMC5540273 (PLoS ONE, 2017)
